# Hit rate of the full screen: of about 310,000 compounds, about 14,000 (4.5%) showed an effect of 50% or more. Effects have a minus sign here. The list comes from a sample in which strong results are over-represented; it also holds similar structures and randomly drawn compounds.
# Target: human ether-à-go-go-related gene (hERG) potassium channel (human, UniProt Q12809)
# Experiment: primary screen, population patch clamp on CHO cells stably expressing hERG; higher = less effect of the substance
# 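Also: peak tail current of the secondary pulse compared with the same well before compound.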
# human ether-à-go-go-related gene (hERG) potassium channel, sequence (Q12809 whole entry, looked up): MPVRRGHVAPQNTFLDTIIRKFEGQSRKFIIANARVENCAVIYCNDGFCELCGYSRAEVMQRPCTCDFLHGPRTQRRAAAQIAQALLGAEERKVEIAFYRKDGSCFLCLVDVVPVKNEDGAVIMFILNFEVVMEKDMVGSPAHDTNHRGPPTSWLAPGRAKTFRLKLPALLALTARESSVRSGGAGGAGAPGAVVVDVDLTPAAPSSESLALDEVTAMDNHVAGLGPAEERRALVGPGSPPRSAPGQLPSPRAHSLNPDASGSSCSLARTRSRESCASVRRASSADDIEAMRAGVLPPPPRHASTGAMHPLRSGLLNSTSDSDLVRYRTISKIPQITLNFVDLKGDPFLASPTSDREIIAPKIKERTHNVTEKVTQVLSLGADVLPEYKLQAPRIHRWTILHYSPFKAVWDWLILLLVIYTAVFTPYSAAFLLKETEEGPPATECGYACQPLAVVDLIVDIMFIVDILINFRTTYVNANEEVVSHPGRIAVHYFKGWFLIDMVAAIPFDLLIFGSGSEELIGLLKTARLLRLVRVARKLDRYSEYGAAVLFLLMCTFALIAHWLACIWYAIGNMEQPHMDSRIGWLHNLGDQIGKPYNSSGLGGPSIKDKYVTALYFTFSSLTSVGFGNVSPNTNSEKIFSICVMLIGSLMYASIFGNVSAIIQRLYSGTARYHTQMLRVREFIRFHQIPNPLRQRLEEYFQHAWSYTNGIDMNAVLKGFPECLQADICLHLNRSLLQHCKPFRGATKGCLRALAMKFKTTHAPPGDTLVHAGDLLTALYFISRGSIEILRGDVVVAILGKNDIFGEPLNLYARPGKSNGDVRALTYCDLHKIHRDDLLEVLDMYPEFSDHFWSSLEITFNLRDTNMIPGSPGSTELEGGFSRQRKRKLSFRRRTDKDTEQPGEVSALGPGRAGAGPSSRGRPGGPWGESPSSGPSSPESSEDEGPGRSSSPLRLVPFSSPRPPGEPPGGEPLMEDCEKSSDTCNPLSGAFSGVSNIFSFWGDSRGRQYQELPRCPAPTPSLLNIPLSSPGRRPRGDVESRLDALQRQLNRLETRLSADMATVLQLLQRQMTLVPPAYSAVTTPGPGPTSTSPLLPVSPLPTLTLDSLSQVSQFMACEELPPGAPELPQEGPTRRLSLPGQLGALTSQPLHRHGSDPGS
row,SMILES,"hERG current change (%, negative = inhibition) at 10uM"
1,O=C(COC(=O)CC1CCCC1)Nc1cccc(F)c1,-1.79%
2,O=C(Nc1cccc(C(F)(F)F)c1)c1cncs1,20%
3,Cc1ccc(/C=C2\Oc3c(ccc(O)c3CN3CCN(C)CC3)C2=O)cc1,-15%
4,Br.O=C(CN1C2=NCCN2c2ccccc21)C12CC3CC(CC(C3)C1)C2,-72.7%
5,CC(C)CN1C(=O)c2ccc(C(=O)Nc3ccccn3)cc2C1=O,-14.7%
6,CCN1CCN(CCOCCOc2ccccc2)CC1.O=C(O)C(=O)O,10.8%
7,CCOc1ccc2oc(C(=O)NC3CCN(Cc4ccccc4)CC3)c(C)c2c1.Cl,-15.1%
8,CN(C/C=C/c1ccccc1)C1CCCCC1,-21.7%
9,COc1cccc2c(N/N=C/c3ccccc3)cc(C)nc12,-9.04%
10,CCN(CC)S(=O)(=O)c1ccc(N(C)Cc2cccnc2)nc1,-15.2%
11,O=C(c1ccc(Oc2ccc([N+](=O)[O-])cc2Cl)cc1)N1CCCC1,-32.2%
12,CCN1CCN(CC(=O)Nc2cc(F)ccc2C)CC1,-46.2%
13,Cc1ccc(S(=O)(=O)C(CCC(=O)c2ccc(Cl)cc2)C(N)=O)cc1 (centres unmarked),-28.9%
14,N#CC1=C(N)Nc2ncnn2C1c1ccccc1 (centres unmarked),10.6%
15,CC(=O)N1CCN(c2ccc(S(C)(=O)=O)cc2[N+](=O)[O-])CC1,-12.7%
16,CCn1c(SCC(=O)N/N=C/C(C)=C/c2ccco2)nnc1-c1ccccc1,-55.1%
17,Cc1nnc2ccc(Oc3ccc(-c4ccccc4)cc3)nn12,-5.63%
18,Cc1cc(/C=N/n2cnnc2)c(C)n1-c1ccccc1,-4.02%
19,O=S(=O)(c1ccc(N2CCCCCC2)nc1)N1CCCC1,17.2%
20,CC(=O)c1sc(-c2ccc(F)cc2)cc1NS(=O)(=O)c1ccc(C)cc1,7.93%
21,O=C(C1CCCN1S(=O)(=O)c1cccc2nsnc12)N1CCCCCC1 (centres unmarked),7.97%
22,CCOC(=O)Cn1cnc2c(cnn2-c2ccc(Cl)cc2)c1=O,-4.32%
23,COc1ccccc1CNC(=O)C1CCN(S(=O)(=O)c2ccc(-n3cnnn3)cc2)CC1,-66.9%
24,Cc1ccc(C(=O)NC2CCN(CCCC(=O)c3ccc(F)cc3)CC2)cc1,-74%
25,CC(=O)N1CCc2[nH]c3ccccc3c2C1,4.55%
26,COc1cc(CN2CCC(Cc3ccccc3)CC2)cc(OC)c1OC.O=C(O)C(=O)O,-52.8%
27,Cn1c(=O)n(C)c2cc(N3CCOCC3)c(NC(=O)c3cccc(Cl)c3)cc21,5.25%

row,SMILES,"hERG current change (%, negative = inhibition) at 10uM"
1,CN1CCN(c2ccc(NC(=O)c3cccc(OCc4ccccc4)c3)cc2)CC1,-8.95%
2,CCn1cc(SCC(=O)Nc2cc(C)on2)c2ccccc21,7.98%
3,O=C(Nc1ccccc1C(F)(F)F)N1CCN(c2ccccn2)CC1,9.98%
4,O=C(c1cccnc1)c1ncc(C(F)(F)F)cc1Cl,-3.33%
5,O=C(NC(=S)NCc1cccnc1)c1cc2ccccc2o1,8.71%
6,Cc1ccc(/C=C2/C(=O)NC(=O)N(Cc3ccc(F)cc3)C2=O)o1,19.6%
7,O=C(COC(=O)CCS(=O)(=O)c1ccccc1)Nc1cc(S(=O)(=O)N2CCCCC2)ccc1Cl,-4.61%
8,COCCNC(=S)Nc1ccc2nc(N3CCN(C)CC3)cc(C)c2c1,8.03%
9,O=C(CN1CCN(C(=O)c2cccs2)CC1)Nc1ccc(Br)cc1,-71.8%
10,CCN(CC)CCNc1nc2c(c(=O)[nH]c(=O)n2C)n1CC(O)COc1ccc(Cl)cc1Cl (centres unmarked),-70.2%
11,CCC(C)NC(=O)c1ccccc1NC(=O)Nc1ccccc1 (centres unmarked),3.24%
12,Cc1nc2c(ccc3nc(NC(=O)c4ccc5c(c4)OCCO5)sc32)s1,-74.3%
13,O=C(c1cc2nc(-c3ccccc3)cc(C(F)(F)F)n2n1)N1CCN2CCCC2C1 (centres unmarked),-30.3%
14,Cc1ccc(CN2CCN(Cc3c(C)nn(-c4ccc(F)cc4)c3C)CC2CCO)o1 (centres unmarked),-34.6%
15,Cc1occc1-c1nnc(SCC(=O)NCc2cccs2)n1-c1ccc(F)cc1,-60.2%
16,CCC(=O)OCc1cc2cccc(C)c2[nH]c1=O,-1.03%
17,Cc1ccccc1C(O)(Cc1ccccc1)C1CN2CCC1CC2.Cl (centres unmarked),-55.2%
18,O=C(NCc1ccccc1Cl)C1CCN(S(=O)(=O)c2ccc(-n3cnnn3)cc2)CC1,-27.3%
19,CS(=O)(=O)N1CCC(Oc2cccc(C(=O)NCCCC3CCCC3)c2)CC1,-30.3%
20,O=C(CN(Cc1ccccc1)S(=O)(=O)c1ccc(F)cc1)NCc1cccnc1,-57.8%
21,CSc1nc(N)nc(C(C)C)n1,-5.59%
22,O=C(NNC(=O)c1csc(N2CCOCC2)n1)c1ccc(=O)[nH]c1,6.26%
23,COc1ccc(C2C(C#N)=C(C)NC3=C2C(=O)CC(C)(C)C3)c(OC)c1 (centres unmarked),-6.3%
24,Cc1cccn2c(CN3CCCN(C=O)CC3)c(C(=O)N(C)CCc3ccccc3)nc12,26.6%
25,CC(C)(C)C1CCC(=NNC(=O)c2cc3c(s2)CCCC3)CC1 (centres unmarked),20.1%
26,CC(C)C(NC(=O)C1CCCCC1)C(=O)Nc1ccc2c(c1)OCCO2 (centres unmarked),-1.07%

# From PMC4336329 (PLoS ONE, 2015)
